Laboratory results: PubChem BioAssay
Where a SMILES comes first, the peptide text is derived from it.

Legend:
[1] = test system: Botulinum neurotoxin type F light chain protease (Clostridium botulinum); experiment: Clostridium botulinum type F light chain protease inhibitors, microsphere substrate cleavage, validation (AID 588459); details: multiplex microsphere protease substrate cleavage assay, flow cytometry; at 10 µM; active compounds read high
[2] = target: Botulinum neurotoxin type A (Clostridium botulinum) (UniProt P0DPI0); experiment: BoNT/A light chain protease inhibitors, biochemical, multiplex microsphere flow cytometry, validation set (AID 588460); details: at 10 µM, active compounds read high
[3] = target: Lethal factor (Bacillus anthracis) (UniProt P15917); experiment: Bacillus anthracis lethal factor inhibition, microsphere flow cytometry protease assay, validation at 10 µM (AID 588461); details: multiplex microsphere protease cleavage assay, active compounds read high

Measured: inhibition

Chain of Botulinum neurotoxin type A (Clostridium botulinum) (P0DPI0 whole entry, looked up): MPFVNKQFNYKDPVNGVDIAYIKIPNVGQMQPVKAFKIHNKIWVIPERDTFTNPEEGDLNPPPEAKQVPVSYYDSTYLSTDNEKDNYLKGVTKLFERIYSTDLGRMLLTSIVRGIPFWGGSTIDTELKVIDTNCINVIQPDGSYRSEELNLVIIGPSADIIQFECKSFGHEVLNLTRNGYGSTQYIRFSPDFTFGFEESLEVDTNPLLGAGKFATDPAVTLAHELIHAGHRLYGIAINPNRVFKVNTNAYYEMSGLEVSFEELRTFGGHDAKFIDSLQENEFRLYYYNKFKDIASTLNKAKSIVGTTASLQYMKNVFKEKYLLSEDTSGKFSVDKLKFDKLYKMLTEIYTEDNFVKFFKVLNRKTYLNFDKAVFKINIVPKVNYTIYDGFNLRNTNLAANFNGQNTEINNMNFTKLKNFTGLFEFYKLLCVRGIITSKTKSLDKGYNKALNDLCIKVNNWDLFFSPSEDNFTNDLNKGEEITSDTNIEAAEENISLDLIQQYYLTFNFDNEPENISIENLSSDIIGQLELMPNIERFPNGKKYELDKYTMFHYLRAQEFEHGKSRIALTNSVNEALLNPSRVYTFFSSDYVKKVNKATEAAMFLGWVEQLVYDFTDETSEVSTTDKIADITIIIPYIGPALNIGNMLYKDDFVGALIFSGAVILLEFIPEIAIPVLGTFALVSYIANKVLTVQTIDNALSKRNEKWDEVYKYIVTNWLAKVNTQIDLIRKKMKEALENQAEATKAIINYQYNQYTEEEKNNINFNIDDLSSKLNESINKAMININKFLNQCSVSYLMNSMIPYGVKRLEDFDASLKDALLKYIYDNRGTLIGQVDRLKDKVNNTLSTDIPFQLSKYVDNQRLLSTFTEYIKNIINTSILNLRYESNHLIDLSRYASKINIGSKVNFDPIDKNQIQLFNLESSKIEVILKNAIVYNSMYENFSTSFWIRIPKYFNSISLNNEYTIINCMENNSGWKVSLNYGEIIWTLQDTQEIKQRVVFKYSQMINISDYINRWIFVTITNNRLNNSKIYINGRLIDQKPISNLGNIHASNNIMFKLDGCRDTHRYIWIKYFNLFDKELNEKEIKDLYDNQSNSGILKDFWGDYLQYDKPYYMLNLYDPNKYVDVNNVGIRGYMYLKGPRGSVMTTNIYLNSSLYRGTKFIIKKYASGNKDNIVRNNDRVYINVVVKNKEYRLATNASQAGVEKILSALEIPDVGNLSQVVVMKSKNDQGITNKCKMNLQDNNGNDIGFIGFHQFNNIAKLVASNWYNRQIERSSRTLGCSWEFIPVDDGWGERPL
Chain of Lethal factor (Bacillus anthracis) (P15917 whole entry, looked up): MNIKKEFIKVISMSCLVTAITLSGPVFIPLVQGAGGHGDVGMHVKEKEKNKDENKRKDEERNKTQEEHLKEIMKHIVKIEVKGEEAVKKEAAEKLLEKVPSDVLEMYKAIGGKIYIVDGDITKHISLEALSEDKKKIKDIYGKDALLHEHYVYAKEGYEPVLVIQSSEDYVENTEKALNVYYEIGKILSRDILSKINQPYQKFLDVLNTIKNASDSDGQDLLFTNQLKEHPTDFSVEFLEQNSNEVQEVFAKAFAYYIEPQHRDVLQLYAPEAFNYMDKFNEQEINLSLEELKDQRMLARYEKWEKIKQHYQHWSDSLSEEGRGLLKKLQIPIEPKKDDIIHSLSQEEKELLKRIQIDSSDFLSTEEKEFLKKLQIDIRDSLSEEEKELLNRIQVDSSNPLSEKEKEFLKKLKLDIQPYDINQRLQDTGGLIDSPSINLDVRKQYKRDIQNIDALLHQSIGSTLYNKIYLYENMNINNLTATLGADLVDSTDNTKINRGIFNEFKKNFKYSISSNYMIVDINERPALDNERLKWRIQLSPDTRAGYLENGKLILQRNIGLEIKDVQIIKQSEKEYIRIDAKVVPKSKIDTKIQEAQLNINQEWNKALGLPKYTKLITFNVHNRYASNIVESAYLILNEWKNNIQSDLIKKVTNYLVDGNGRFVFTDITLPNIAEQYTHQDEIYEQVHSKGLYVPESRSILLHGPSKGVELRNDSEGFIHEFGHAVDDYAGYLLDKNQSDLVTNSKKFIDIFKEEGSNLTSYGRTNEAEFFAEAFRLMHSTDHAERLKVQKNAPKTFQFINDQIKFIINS

COc1cc(COc2ccc3c(C)c(Cc4ccccc4)c(=O)oc3c2)cc(OC)c1OC
inactive: [1] 3.5% | [2] 0.9% | [3] -2.3%

CC1(C)CC(=O)C2=C(C1)c1c(ccc3ccccc13)NC2c1ccco1 (configuration not stated)
inactive: [1] 1.8% | [2] 1.1% | [3] 3.8%

O=c1ccc2c(o1)/C(=C/C=C(Cl)Cl)CCC2
inactive: [1] -0.9% | [2] -0.6% | [3] -2%

CN1CCN(C2=Nc3cc(Cl)ccc3Nc3ccccc32)CC1
inactive: [1] -0.2% | [2] -0.4% | [3] -6.6%

Nc1nnc(CSCc2ccc(Cl)cc2Cl)s1
inactive: [1] 0.7% | [2] -0.6% | [3] 6.8%

Cc1ccc(O)c(CCc2ccccc2)n1
inactive: [1] 1.3% | [2] 0.5% | [3] -5.5%

COc1ccc(C(CC(=O)N2CCOCC2)C(C)C)cc1 (configuration not stated)
inactive: [1] -4.7% | [2] -1.9% | [3] -8.6%

CC1(C)CC(CC(=O)O)(c2ccc(Cl)cc2)CCO1 (configuration not stated)
inactive: [1] 2.5% | [2] -1.9% | [3] -4.6%

O=C(/C=C/c1ccccc1)/C=C/c1ccccc1
inactive: [1] 0.8% | [2] 0.3% | [3] 1.5%

CCOC(=O)C(NC(=O)CCC(=O)Nc1ccc(S(N)(=O)=O)cc1)C(O)c1ccccc1 (configuration not stated)
inactive: [1] -0.5% | [2] -1% | [3] 5.9%

COc1ccc(C(=O)NCCC2=CCCCC2)cc1[N+](=O)[O-]
inactive: [1] -5.9% | [2] -1.5% | [3] -4.6%

CCN(CC)C(=S)SSC(=S)N(CC)CC
inactive: [1] -3.2% | [2] -3.2% | [3] -10.6%

CC(=O)c1cn(C)c(=O)[nH]c1=O
inactive: [1] 2.9% | [2] 1.3% | [3] -0.5%

COC(=O)c1ccc(NC(=O)C23CCC(C)(C(=O)O2)C3(C)C)cc1 (configuration not stated)
inactive: [1] 0.4% | [2] -1.5% | [3] 2.4%

CC(C)Oc1ccc2c(=O)c(-c3ccccc3)coc2c1
inactive: [1] 4.4% | [2] 1.4% | [3] 6.8%

CSCC[C@H](NC(=O)OC(C)(C)C)C(=O)N1CCC(C(=O)N[C@@H](C)C(=O)O)CC1
inactive: [1] -3.4% | [2] 0.4% | [3] -4.2%

COc1cccc(-n2c(C)c3c(OC)cccc(=O)c3c2C)c1
inactive: [1] -8.1% | [2] -0.7% | [3] -13.5%

COCCn1c(/C=C/c2ccccc2)nc2ccccc21
inactive: [1] -1.2% | [2] 0% | [3] -3.4%

O=C(NCc1ccco1)/C(=C\C=C\c1ccccc1)NC(=O)c1ccccc1Br
inactive: [1] -0.5% | [2] 0% | [3] 1.6%

Cc1cccc(Nc2ncccc2C(=O)O)c1C
inactive: [1] -2.7% | [2] -1.6% | [3] -4.7%

CC(=O)OCC(=O)[C@@]12OC3(CCCC3)O[C@@H]1C[C@H]1[C@@H]3CCC4=CC(=O)C=C[C@]4(C)[C@@]3(F)[C@@H](O)C[C@@]12C
inactive: [1] 0.8% | [2] -0.9% | [3] -0.7%

O=C(O)c1cc(-c2ccccc2)nc2ccccc12
inactive: [1] -1.1% | [2] -0.1% | [3] -9.8%

CS(=O)(=O)c1cccc(C(=O)Oc2ccccc2)c1
inactive: [1] -2% | [2] 0.1% | [3] 4.6%

NC(N)=NC(=O)Cc1c(Cl)cccc1Cl
inactive: [1] -3.3% | [2] -1.8% | [3] -3.1%

CC(=O)NC(CC(C)C)C(=O)NC(Cc1ccccc1)C(N)=O (stereo not drawn) (Ac-Leu-Phe-NH2; configuration not given here)
inactive: [1] 3.1% | [2] 0.2% | [3] -1.4%

OCCOCCN1CCN(C(c2ccccc2)c2ccc(Cl)cc2)CC1 (configuration not stated)
inactive: [1] 0.1% | [2] -1.8% | [3] 1.1%

COc1ccc2[nH]c3c(c2c1)CCNC3C1CC=C(C)CC1 (configuration not stated)
inactive: [1] -1.7% | [2] 0.2% | [3] 3.8%

CC(C)OC(=O)c1ccc(NC(=O)c2cncc(Br)c2)cc1
inactive: [1] -2.9% | [2] -0.1% | [3] 7.4%

O=C(O)C1CSC(c2ccc3c(c2)OCO3)N1 (configuration not stated)
inactive: [1] 3.1% | [2] 1.1% | [3] -0.7%
